Assay outcomes: PubChem, Sanford-Burnham Center for Chemical Genomics
The list is not random: actives were taken first. Their share in the collection is about 6.3%.
tim23-1 inh: growth inhibitors of tim23-1 mutant yeast, primary screen, luminescence, uHTS; S. cerevisiae tim23-1 growth, BacTiter-Glo luminescence, 24 h; hit rate 1.3% among 330,000; inhibition, % at 20 µM;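 active = growth inhibition of the mutant yeast at or above 50%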;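 note: temperature-sensitive mutant grown at 25 °C; plate controls were DMSO-treated mutant yeast for no effect and medium wells lacking yeast for full effect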
tim10-1 inh: growth inhibitors of tim10-1 mutant yeast, primary screen, luminescence, uHTS; S. cerevisiae tim10-1 ts strain growth, BacTiter-Glo, 24 h; inhibition, % at 20 µM; hit rate 2.2% among 330,000;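 active = inhibition of at least 40%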;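 note: mutant grown at 25 °C; 0% = DMSO wells with yeast and 100% = wells holding no yeast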
MPTP block: mitochondrial permeability transition pore inhibitors, primary screen, biochemical, isolated mouse mitochondria, absorbance. Ca2+ swelling absorbance, 30 min. inhibition, % at 10 µM. hit rate 1.4% among 360,000. AID 602449, 2012;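 active = inhibition of 50% or more, scaled per plate between neutral and stimulator controls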;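 note: 0% = DMSO wells given calcium and 100% = 1 mM EGTA wells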
Mdm2 MdmX PPI: inhibitors of human Mdm2-MdmX association, primary screen, cell-based, luminescence, split luciferase, SaOS-2, uHTS; inhibition, % at 8 µM; Protein Mdm4 (Homo sapiens) + E3 ubiquitin-protein ligase Mdm2 (Homo sapiens), …; SaOS-2 split-luciferase Mdm2/MdmX complementation; hit rate 3% among 330,000;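 active = inhibition of at least 50% at 8 µM in the primary screen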
Target sequence (O15151 whole entry, looked up): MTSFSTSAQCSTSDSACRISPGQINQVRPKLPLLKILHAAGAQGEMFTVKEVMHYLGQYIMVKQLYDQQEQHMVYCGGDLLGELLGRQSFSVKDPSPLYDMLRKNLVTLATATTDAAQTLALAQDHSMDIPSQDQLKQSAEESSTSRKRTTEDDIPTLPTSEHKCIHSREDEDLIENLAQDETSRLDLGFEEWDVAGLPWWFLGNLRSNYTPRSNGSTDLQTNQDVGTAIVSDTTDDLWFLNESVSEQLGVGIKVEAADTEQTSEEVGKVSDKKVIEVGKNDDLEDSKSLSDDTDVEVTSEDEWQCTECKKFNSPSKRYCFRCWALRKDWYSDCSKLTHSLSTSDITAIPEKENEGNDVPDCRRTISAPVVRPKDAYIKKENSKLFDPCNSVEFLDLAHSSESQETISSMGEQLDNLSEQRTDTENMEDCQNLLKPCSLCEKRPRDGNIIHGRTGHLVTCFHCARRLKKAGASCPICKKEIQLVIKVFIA
Target sequence (Q00987 whole entry, looked up): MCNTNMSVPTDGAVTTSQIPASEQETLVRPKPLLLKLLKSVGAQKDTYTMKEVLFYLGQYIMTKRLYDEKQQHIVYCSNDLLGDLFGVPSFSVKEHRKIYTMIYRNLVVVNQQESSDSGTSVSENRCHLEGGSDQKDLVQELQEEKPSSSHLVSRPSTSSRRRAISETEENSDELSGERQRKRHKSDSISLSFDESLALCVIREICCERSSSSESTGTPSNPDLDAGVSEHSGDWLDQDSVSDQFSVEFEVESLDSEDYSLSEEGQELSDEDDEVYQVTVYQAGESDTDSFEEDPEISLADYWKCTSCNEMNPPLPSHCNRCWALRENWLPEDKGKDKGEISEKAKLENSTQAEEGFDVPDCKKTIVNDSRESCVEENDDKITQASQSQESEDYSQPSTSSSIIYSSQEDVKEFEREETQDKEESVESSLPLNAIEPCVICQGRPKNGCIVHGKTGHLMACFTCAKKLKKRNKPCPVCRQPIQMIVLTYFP
TIM10 inh: growth inhibitors of isogenic TIM10 control yeast, primary screen, counter-screen for tim10-1 yeast inhibitor project, luminescence, uHTS; S. cerevisiae TIM10 strain growth, BacTiter-Glo luminescence, 24 h; inhibition, % at 10 µM; hit rate 1.4% among 330,000; AID 463195, 2010;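 active = inhibition of 40% or more at the single tested concentration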;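 note: wild-type TIM10 isogenic control strain grown at permissive 25 °C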
Mdm2-MdmX conf: Mdm2-MdmX complex disruptors, retested hits, confirmation, luminescence, single concentration; Mdm2-MdmX binding, luminescent assay; shares compounds with Mdm2 MdmX PPI; hit rate 55% among 10,000; inhibition, % at 8 µM; in the data active = inhibition above about 40%
Full FLuc ctr: full-length luciferase signal inhibition, confirmation, counter-screen for Mdm2/MdmX interaction inhibitor project, cell-based, single concentration, SaOS-2 | shares compounds with Mdm2 MdmX PPI | SaOS-2 full-length luciferase counterscreen, luminescence | inhibition, % at 8 µM | hit rate 77% among 6,200 | AID 504607, 2011;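 active = mean inhibition at 8 µM reaching about 37%, which flags the compound as non-specific, limit read from the data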;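 note: p53-null SaOS-2 cells with luciferase driven by a doxycycline-inducible promoter; compound on cells about two nights before reading with doxycycline added after day one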
The depositor's hits bear a star; / = not tested or not shown.

SMILES	tim23-1 inh	tim10-1 inh	MPTP block	Mdm2 MdmX PPI	TIM10 inh	Mdm2-MdmX conf	Full FLuc ctr
COc1cccc(-c2cc(CNC(=O)[C@H]3O[C@@H](n4cnc5c(N)ncnc54)[C@H](O)[C@@H]3O)no2)c1	/	/	-2	/	/	/	/
CCOC(=O)c1sc(NC(=O)CN2C(=O)c3cccc4cccc(c34)C2=O)nc1C	4	5	0	73*	-8	13	/
COc1ccc(C2NC(=O)NC3=C2CCc2ccccc23)cc1 (centres undefined)	13	17	2	55*	8	46*	83*
O=C(COC(=O)c1ccccc1C(=O)c1ccc(Cl)c([N+](=O)[O-])c1)NC1CC1	12	20	0	100*	10	96*	52*
CSc1nnc(Cn2c(=O)sc3ccccc32)n1-c1ccccc1	14	7	-1	-11	3	/	/
CCNC(=O)C1(C)CCN(C(=O)c2ccc(N(C)C)cc2)C1 (centres undefined)	/	/	0	/	/	/	/
Cn1nc(CC(=O)Nc2ncc(Br)s2)c2ccccc2c1=O	-20	-16	49	59*	-27	25	/
COC(=O)C1=CN(c2ccc(OC)cc2OC)C(N)=C(C#N)C1c1ccccc1F (centres undefined)	/	/	0	/	/	/	/
CCCSc1nc2c(cnn2-c2ccc(C)cc2)c(=O)[nH]1	9	14	0	50*	-13	12	/
COc1cccc(N2CCN(c3nc(C)c(C)c(=O)[nH]3)CC2)c1	-8	9	-1	-1	-2	/	/
O=C(Nc1cccc2ccccc12)NC1Cc2ccccc2C1	-10	-4	12	79*	-7	3	/
Cc1ccc(-c2c(C#N)c(N)n3c(nc4ccccc43)c2C#N)cc1	19	5	27	77*	4	55*	58*
COc1cccc(NC(=O)c2ccccc2F)c1	24	-19	0	-68	2	/	/
CCN(c1ccccc1)S(=O)(=O)c1ccc(C(=O)NC2CCCCC2)cc1	/	/	5	/	/	/	/
Cc1ccc(O)c(NC(=O)c2cc3nc4c(c(C(F)(F)F)n3n2)CCc2ccccc2-4)c1	-5	-10	-3	80*	-2	32	80*
Nc1ccc(CNC(=O)c2cc3cc(Cl)ccc3nc2N)cc1	/	/	17	/	/	/	/
CC(C)(C)C(=O)O/N=C(\N)c1ccc(Oc2cc(Cl)cc(Cl)c2)c([N+](=O)[O-])c1	5	19	1	60*	19	8	/
COc1cc2c(cc1OC)CN(c1nc(CN3CCOCC3)nc3sc4c(c13)CCC(C)C4)CC2 (centres undefined)	47	36	1	64*	38	28	74*
COc1ccc(/C=C/C(=O)NCCc2ccc(OC)c(OC)c2)cc1	10	-1	6	-2	2	/	/
O=c1oc2ccccc2cc1-c1nc2c(s1)CCc1ccccc1-2	11	24	2	-32	21	/	/
O=[N+]([O-])c1cc([N+](=O)[O-])c2oc(-c3ccccc3)c(Br)c2c1O	/	/	11	/	/	/	/
C/C(=N\NC(=O)c1ccc(O)cc1)c1cccc(NC(=O)c2ccc(Cl)cc2)c1	-21	-6	0	58*	-33	-3	/
Cc1nc2ccc(C(=O)NCCCN3CCCC3=O)cn2c1N(C)C(=O)CCc1ccccc1	/	/	10	/	/	/	/
N#Cc1c(C(F)(F)F)cc(-c2ccc(F)cc2)[nH]c1=O	8	-7	4	6	18	/	/
COc1ccc(S(=O)(=O)N(C)C[C@H]2Oc3ccc(NC(=O)Nc4ccc(C(F)(F)F)cc4)cc3C(=O)N([C@H](C)CO)C[C@@H]2C)cc1	16	-4	1	74*	1	8	/
SMILES	tim23-1 inh	tim10-1 inh	MPTP block	Mdm2 MdmX PPI	TIM10 inh	Mdm2-MdmX conf	Full FLuc ctr
Cc1cc(NC(=O)CC2CCCC2)n(-c2nc3ccccc3[nH]2)n1	11	34	-1	57*	28	11	/
Cc1ccc2c(c1)cc(C(=O)NCc1ccccc1)n2C	11	12	1	85*	10	56*	52*
COc1ccccc1-c1cc(NC(C)=O)c2ncc(-c3ccccc3)n2c1	/	/	0	/	/	/	/
COc1cccc(-c2nc(-c3ccccn3)no2)c1	13	19	/	55*	1	33	57*
C=CCOc1c(Cl)cc(CNc2ccc(C)c(Cl)c2)cc1OC	-4	10	/	76*	-22	77*	97*
CCOc1cccc(-c2cnc3cccnn23)c1	/	/	0	/	/	/	/
COC(=O)c1[nH]c2c(c1C)C(=O)CC(c1cccs1)C2 (centres undefined)	5	3	2	60*	-6	58*	74*
Cc1ccc(/C=C2\SC(=S)N(CCCC(=O)Nc3ccccn3)C2=O)cc1	-1	9	0	69*	-25	68*	52*
O=C1NC[C@H](CCCCN2C[C@H](Cc3ccccc3)N(CCC3CCCCC3)C(=O)C2=O)N(CCc2ccc(O)cc2)C1=O	/	/	-1	/	/	/	/
N#C/C(=C/c1ccc(Br)o1)C(N)=O	18	2	2	23	-16	/	/
COc1ccc(CN2C(=O)/C(=C/c3ccncc3)SC2=S)cc1	31	13	9	75*	22	76*	39*
COc1ccc(OC)c(-c2cc(-c3cccnc3)nc(N)c2C#N)c1	-5	-18	1	63*	7	62*	76*
NC(=O)CSc1nc(C23CC4CC(CC(C4)C2)C3)nc2ccccc12	36	1	-3	60*	32	38	45*
Cc1cccc(/C(N)=N/OC(=O)c2ccncc2)c1	8	26	2	-105	36	/	/
CCOc1ccc(-n2c(=O)c3c4c(sc3n(CC(=O)NCc3ccco3)c2=O)CCC4)cc1	-5	11	-6	73*	-8	0	/
O=C(N/N=C/c1c(O)ccc2ccccc12)c1ccc[n+](CCO)c1	13	17	-1	0	13	/	/
